# Screening data from PubChem BioAssay.
# TDP1 block – inhibitors of human tyrosyl-DNA phosphodiesterase TDP1; Q9NUW8; recombinant TDP1, AlphaScreen DNA substrate cleavage; Potency, µM (highest dose often 130 µM), for the others: top-dose activity change, negative = inhibition, usual class: inhibitors; 350,000 tested, 0.28% active; AID 485290; also: % is scaled to controls: 0 for no effect and ±100 for the full control effect; nearly all actives have a fitted effect of over 40% in size
# Target sequence (Q9NUW8 whole entry, looked up): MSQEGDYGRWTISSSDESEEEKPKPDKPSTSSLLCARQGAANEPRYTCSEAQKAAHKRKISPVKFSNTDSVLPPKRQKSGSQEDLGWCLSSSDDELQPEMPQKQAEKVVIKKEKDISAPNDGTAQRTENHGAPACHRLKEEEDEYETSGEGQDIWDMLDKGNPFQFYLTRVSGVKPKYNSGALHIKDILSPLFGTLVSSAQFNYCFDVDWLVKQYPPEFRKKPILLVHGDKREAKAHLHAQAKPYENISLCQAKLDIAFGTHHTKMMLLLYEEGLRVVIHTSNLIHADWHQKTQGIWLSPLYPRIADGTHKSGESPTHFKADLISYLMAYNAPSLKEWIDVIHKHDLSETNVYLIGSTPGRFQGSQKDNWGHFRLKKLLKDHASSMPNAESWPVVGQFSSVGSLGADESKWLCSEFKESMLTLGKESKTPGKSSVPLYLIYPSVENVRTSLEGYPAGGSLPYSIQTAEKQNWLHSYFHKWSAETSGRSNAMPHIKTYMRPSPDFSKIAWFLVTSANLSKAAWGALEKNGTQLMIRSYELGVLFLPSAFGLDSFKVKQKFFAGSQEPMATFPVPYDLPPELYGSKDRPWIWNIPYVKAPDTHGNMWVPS
#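 AlphaScreen read-out: signal falls as enzyme removes the 3' tyrosine-FITC from a 5'-biotinylated DNA oligo (15 nM, 5 min, RT). Enzyme was E. coli-made recombinant Tdp1 at 1 nM, exposed to compound for 15 min beforehand; beads 10 ug/ml, 10 min.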
# TDP1 cell noCPT – qHTS for Inhibitors of human tyrosyl-DNA phosphodiesterase 1 (TDP1): qHTS in cells in absence of CPT | 420,000 tested, 15% active | DT40 Tdp1-/- hTDP1 cells, no CPT, ATP luminescence, 48 h | Potency, µM (titrated, usually from 46.2 µM), for the others: top-dose activity change, negative = growth inhibition, hits mostly inhibitors; also: % is scaled to controls: 0 for no effect and ±100 for the full control effect; nearly all actives have a fitted effect of over 55% in size
#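 Luminescent ATP content (CellTiter-Glo) served as the growth readout. Knockout chicken DT40 cells expressing human TDP1 were exposed to compounds without camptothecin for a minimum 48 hr at 37 °C.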
# TDP1 cell CPT – growth inhibition of DT40 Tdp1-/-;hTDP1 cells with camptothecin (screen for TDP1 inhibitors); chicken DT40 Tdp1-/-;hTDP1 cells + 20 nM CPT, ATP luminescence, 48 h; Potency, µM (titrated, usually from 46.2 µM), inactives show at the top dose activity change, negative = growth inhibition, usual class: inhibitors; 420,000 tested, 12% active; AID 686979; also: % is scaled to controls: 0 for no effect and ±100 for the full control effect; nearly all actives have a fitted effect of over 55% in size
#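 Cell growth measured by CellTiter-Glo luminescence after a minimum 48 h, 37 C compound exposure with 20 nM CPT in Tdp1-knockout DT40 cells stably expressing hTDP1, seeded 400/well; qHTS titration format.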
# ClpP mod – qHTS Assay for Activators of ClpP; ATP-dependent Clp protease proteolytic subunit (Bacillus subtilis (strain 168)), P80244; purified B. subtilis ClpP, FRET peptide cleavage, 20 min; Potency, µM (top dose mostly 57.5 µM), inactives show at the top dose activity change, negative = active; 340,000 tested, 1.9% active; active = well fitted falling curve with a large enough effect; inconclusive = small, poorly fitted or top-dose-only effect; inactive = no such curve, though single readings can be large or run the other way; also: the source files actives as falling curves though it sought activators and does not explain the sign; nearly all actives have a fitted effect of over 65% in size
#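 ClpP 10 microg/mL final, pH 8 Tris/KCl buffer with BSA, glycerol, Tween-20; compound pinned in; FRET-FV substrate; RT 20 min; Ex320/Em430; ΔFRET vs ADEP 5.8 microM, DMSO, no enzyme.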
# * marks the source's active call; other numbers are inactive results; ? = inconclusive; / = not tested or not shown; [ ] = remark or other dose. Sampled rows, rich in hits. Any-hit rate of the full collection: about 17%. Unless noted, calls follow the shape of the dose curve; as a rule, active = well fitted curve in the direction sought with a large enough effect; inconclusive = small, poorly fitted or top-dose-only effect, or another doubt; inactive = no such curve, though single readings can be large; an effect the other way counts as inactive or inconclusive. Potency is read from the fitted curve at half-maximal effect.
SMILES,TDP1 block,TDP1 cell noCPT,TDP1 cell CPT,ClpP mod
CCCCC/C=C\C[C@@H]1O[C@H]1C(O)/C=C\C/C=C\CCCC(=O)O (stereo partly specified),6%,/,/,/
CCOC(=O)N1CCC(NC(=O)c2ccc3c(c2)N(Cc2cc(C)ccc2C)C(=O)c2ccccc2S3=O)CC1 (stereo unspecified),-1%,18µM*,6.5µM*,1%
Cc1ccc(-n2nnnc2-c2cccc(C)c2)cc1,-4%,-9%,-1%,-3%
O=S1(=O)CC(N2CCC(Cc3ccccc3)CC2)CN1CCc1ccccc1 (stereo unspecified),/,21µM*,?,0%
CCC(C)CCN1C(N(C)C)=NC[C@@H]1Cc1ccccc1 (stereo partly specified),-1%,?,12µM*,-3%
COc1ccc(CNC(=O)c2ccc(-n3ccnc3)c3ccoc23)cc1OC,/,?,18µM*,-3%
O=C(c1cc2ccccc2o1)N(Cc1nnc(-c2ccccc2Cl)o1)C1CC1,1%[0.505 µM],?,-20%,-5%
Cc1ccc(S(=O)(=O)N2CC3(O)CN(C(=O)OC(C)C)N(C(=O)OC(C)C)CC3(OC(=O)NC3CCCC3)C2)cc1 (stereo unspecified),/,23µM*,?,-1%
CCCCCCCCOc1c(OC)cc(/C=C/C(=O)N2CCN(c3ccc(C)c(C)c3)CC2)cc1OC,10%,/,/,/
CCc1cccc(NC(=O)CN(C)S(=O)(=O)c2ccc3c(c2)CCCN3C(C)=O)c1,8%,?,21µM*,2%
Cc1ccc(NC(=O)N(CCCN2CCOCC2)Cc2cc3cc4c(cc3[nH]c2=O)OCO4)cc1,6%,?,21µM*,-2%
COc1ccc(C)cc1NC(=O)CSc1nnc(COc2ccc(Cl)cc2)n1Cc1ccco1,1%,?,?,1%
NC(=O)/C(N=Nc1ccccc1)=N/Nc1ccccc1,4%,?,18µM*,-4%
CC(C)CC(=O)N1CC=CC[C@@H](c2ccc(Cl)cc2)N(Cc2ccc(Cl)cc2)C(=O)[C@@H]1Cc1ccccc1,/,13µM*,15µM*,-1%
COc1ccc(N(CC(O)CN2CCOCC2)S(=O)(=O)c2ccc(C)cc2)cc1 (stereo unspecified),0%,-12%,0%,/
COc1ccc(CNC(=S)NC(C)CCc2ccccc2)cc1 (stereo unspecified),0%,?,?,0%
Cc1ccc(Cn2c(=O)n(-c3ccccc3)c(=O)c3ccc(C(=O)NCc4ccco4)cc32)cc1,2%,?,12µM*,-11%
CCCc1cc(=O)oc2cc(C)cc(OC(C)C(=O)N[C@@H](Cc3c[nH]c4ccccc34)C(=O)O)c12 (stereo partly specified),/,-7%,-8%,-11%
CCOC(=O)/C(C#N)=N/Nc1c(C)n(C)n(-c2ccccc2)c1=O,8%,16µM*,16µM*,/
O=C(NC1CCCCC1)C(CCc1ccccc1)n1c(=O)c(-c2ccccc2)nc2ccccc21 (stereo unspecified),/,-29%,?,?
COC(=O)C[C@H]1c2cc(C(F)(F)F)ccc2S(=O)(=O)N1c1ccc(N(C)C)cc1,/,10µM*,13µM*,-2%
O=C(NCc1ccc(Cl)c(Cl)c1)c1cc(C2CCCCN2C(=O)C2CCCCC2)on1 (stereo unspecified),/,18µM*,16µM*,0%
CCOC(=O)CCNC(=O)N1CCCC(C(=O)c2cccc(OC(C)C)c2)C1 (stereo unspecified),/,?,?,1%
O=C(Nc1ccccc1Br)N1CCC(CN2CCCC2)CC1,3%,-20%,-3%,-2%
CC(=O)Nc1cc(-c2ccc(N3CCN(C)CC3)cc2)cn2c(-c3ccc(F)c(Cl)c3)cnc12,/,?,18µM*,-15%
SMILES,TDP1 block,TDP1 cell noCPT,TDP1 cell CPT,ClpP mod
C=CCSc1nnc(-c2cc3c(-c4ccccc4)nn(C)c3s2)n1C,4%,?,?,28µM*
Cc1cnc(-n2ncc(C(=O)NCCN3CCOCC3)c2C(C)C)nc1-c1ccc(F)cc1,/,-20%,0%,/
COC(=O)c1c(NC(=O)C2c3ccccc3Oc3ccccc32)sc(C)c1C,4%,?,23µM*,?
COc1cc(OC)cc(C(=O)Nc2nc(CC(=O)NC(C)c3ccccc3)cs2)c1 (stereo unspecified),2%,-26%,?,-7%
NC(=O)CSc1nnc(-c2cccs2)n1Cc1ccco1,1%,5%,12%,-1%
O=c1[nH]c(CN2CCN(c3ccccc3O)CC2)nc2scc(-c3ccccc3Cl)c12,1%,?,?,-1%
COc1ccc2nc(/N=C/c3c(C)[nH]n(-c4ccc(C)cc4)c3=O)sc2c1,6%,?,13µM*,-2%
CCn1c(=O)cc(SCC(=O)NCc2ccccc2OC)c2ccccc21,5%,23µM*,?,-2%
O=C(O)C[C@@H](O)C(=O)O,3%,0%,-26%,0%
C[C@@H](C(=O)O)c1ccc(C(=O)c2ccccc2)s1,7%[56.1 µM],/,/,/
COc1ccc(NC(=O)CSc2nc3c(oc4ccccc43)c(=O)n2-c2ccc(C)c(C)c2)cc1,-3%,0%,-5%,-11%
CC(C)(C)OC(=O)NCC12C=CC(O1)C1C(=O)N(Cc3ccccc3)C(=O)C12 (stereo unspecified),5%,?,?,-6%
CCOc1ccc(S(=O)(=O)NCc2ccc(OC)cc2)c2cccnc12,-3%,-23%,-6%,-6%
COCCN(Cc1cc2cc3c(cc2nc1Cl)OCO3)C(=O)c1ccc(C)cc1,-3%,13µM*,?,-21%
CCN(CC)S(=O)(=O)c1ccc(N2CCOCC2)c(NC(=S)NC(=O)c2ccco2)c1,5%,?,10µM*,/
COC(=O)N1CCC[C@@]2(CCN(Cc3cc(C(F)(F)F)cc(C(F)(F)F)c3)C2)C1,/,1%,10%,/
CCN1CCc2c(C#N)c(NCc3ccccc3)nc(N(CC)CC)c2C1,6%,18µM*,?,?
CCCN1CNc2c(c(=O)[nH]c(=S)n2CCc2ccccc2Cl)C1,1%,11µM*,?,0%
Cn1nc(C(=O)N2CCN(c3ccccc3F)CC2)c2c1-c1ccccc1SC2,14%,?,?,-4%
COc1ccc(C(=O)Nn2cnc3scc(-c4cccs4)c3c2=O)c(O)c1,7%,?,-3%,32µM*
O=C(CSc1nnnn1-c1ccccc1Cl)Nc1ccc2c(c1)OCCO2,1%,21µM*,16µM*,-2%
CSCc1ccc(C(=O)NCC(c2cccs2)N2CCOCC2)cc1 (stereo unspecified),/,?,-18%,-4%
Cc1ccc(-n2nc(C(=O)N3CCCCC3)c(=O)n(C)c2=O)cc1,8%,-8%,2%,-1%
O=C(C(=O)N1CCCCC1)c1cn(CC(=O)N2CCCCCC2)c2ccccc12,3%,5%,-1%,0%
COc1ccccc1N(Cc1ccccc1)S(=O)(=O)c1cccc(C(=O)N2CCCCC2)c1,-1%,18µM*,?,1%
Cc1cc(NC(=O)c2sccc2C)n(-c2nc3ccccc3[nH]2)n1,8%,16µM*,?,/
CCC[C@H]1CN(c2ccc(Br)cc2)C(=O)[C@@H]1CC(=O)Nc1ccc(OC)cc1,/,16µM*,?,1%
